Source: PubChem BioAssay (Tox21)
Where “and” joins values, the source holds several entries; their conditions need not be identical. Equal entries are not always repeated. Inconclusive results are not listed. Some compounds were tested as several samples or in several runs, with calls that do not always agree. Calls of active or inactive are those of the source. Unless noted, the call rests on the fitted dose curve.

Experiments:
[1] = Nuclear factor erythroid 2-related factor 2/antioxidant responsive element (Nrf2/ARE) small molecule agonists: qHTS cell viability counter screen in human keratinocytes (AID 1919968; active means well fitted curve in the direction sought with a large enough effect in the repeat runs; an effect the other way counts as inactive or inconclusive; further: nearly all actives have a fitted effect of over 55% in size; further: potency means the concentration at half of the fitted maximal effect)
Outline: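 KeratinoSens HaCaT cells, 1,500/well, preincubated 5 h, then exposed to compounds in DMSO for 23 h at 37 C/5% CO2. Viability read as CellTiter-Fluor fluorescence after 1 h, in the same wells as the ARE-luciferase read.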

[2] = Nuclear factor erythroid 2-related factor 2/antioxidant responsive element (Nrf2/ARE) small molecule agonists: luciferase reporter gene qHTS assay in human keratinocytes (AID 1919969); further: nearly all actives have a fitted effect of over 35% in size; further: potency means the concentration at half of the fitted maximal effect
[3] = molecular target: Gonadotropin-releasing hormone receptor (Homo sapiens) (UniProt P30968); test: Human gonadotropin-releasing hormone receptor (GnRHR) small molecule agonists, calcium flux assay in GnRHR-HEK293 cells (AID 1920063); further: nearly all actives have a fitted effect of over 35% in size
Outline: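 HEK293 cells stably expressing human GnRHR were dye-loaded for 1 h at 37 C. Compound was added in agonist mode and fluorescence (Ex/Em 480/540) recorded kinetically for 3 min. Fifteen concentrations, triplicates.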

[4] = molecular target: KiSS-1 receptor (Homo sapiens) (UniProt Q969F8); test: Human kisspeptin (KISS1R) small molecule agonists, calcium flux assay in KISS1R-HEK293 cells (AID 1920064; active means well fitted curve in the direction sought with a large enough effect in the repeat runs; an effect the other way counts as inactive or inconclusive)
Outline: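 HEK293 cells stably expressing human KISS1R were loaded with calcium dye for 1 h at 37 C, then given compound; fluorescence (Ex/Em 480/540) was read kinetically for 3 min. Fifteen concentrations, triplicate.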

[5] = G protein-coupled receptor (GPCR) small molecule agonists, calcium flux assay: HEK293 wild type cell line counter screen (AID 1920065)
Outline: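 Wild-type HEK293 cells plated 18 h, loaded with calcium dye 1 h at 37 C, then compounds added in agonist mode (ATP as positive control). Kinetic fluorescence Ex/Em 480/540 recorded 3 min at 1 sec intervals; 15 concentrations, triplicate.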

[6] = p53 small molecule agonists, cell-based qHTS assay with human liver microsomes: qHTS cell viability counter screen (AID 1963579); further: nearly all actives have a fitted effect of over 45% in size
Outline: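 After the 460/530 nm beta-lactamase read, CellTiter-Glo was added to the same wells and luminescence measured after 30 min at room temperature, giving viability of p53RE-bla cells treated 16 h with compounds plus microsomes and NADPH.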

[7] = p53 small molecule agonists, cell-based qHTS assay with rat liver microsomes: qHTS cell viability counter screen (AID 1963580); further: nearly all actives have a fitted effect of over 45% in size
Outline: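 p53RE-bla HCT-116 cells (4,000/well) rested 5 h at 37 C, then given Tox21 compounds in DMSO with rat liver microsomes (0.5 mg/mL final) plus NADPH (0.5 mg/mL final) for 16 h at 37 C. Viability read by CellTiter-Glo luminescence after 30 min at room temperature.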

[8] = p53 small molecule agonists, cell-based qHTS assay: qHTS cell viability counter screen (AID 1963581); further: nearly all actives have a fitted effect of over 45% in size
Outline: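 p53RE-bla HCT-116 cells, compounds added 5 h after plating and incubated 16 h at 37 C. Cytotoxicity measured in the same wells as intracellular ATP by CellTiter-Glo luminescence after 30 min at room temperature.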

[9] = p53 small molecule agonists, cell-based qHTS assay (AID 1963582; active means well fitted activation curve with a large enough effect in the signal ratio in the repeat runs, not every such curve was filed as active; the % refers to the signal ratio)
Outline: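 p53RE-bla reporter cells, compounds added in DMSO after 5 h plating, incubated 16 h at 37 C. Beta-lactamase read via 2 h room-temperature LiveBLAzer B/G FRET substrate, fluorescence intensity.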

[10] = molecular target: 5-hydroxytryptamine receptor 2A (Homo sapiens) (UniProt P28223); test: 5-hydroxytryptamine receptor 2A (HTR2A) small molecule agonists, cell-based qHTS assay (AID 1963587); further: nearly all actives have a fitted effect of over 30% in size
Outline: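 HTR2A-CHO cells, plated 18 h at 37 C/5% CO2, dye-loaded 1 h at 37 C; compounds in DMSO added by pin tool (agonist mode). Intracellular calcium flux read as kinetic fluorescence on FDSS over 2 min at 1 s intervals.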

[11] = molecular target: Muscarinic acetylcholine receptor M1 (Homo sapiens) (UniProt P11229); test: Cholinergic receptor muscarinic 1 (CHRM1) small molecule antagonists, cell-based qHTS assay (AID 1963588); further: nearly all actives have a fitted effect of over 40% in size
Outline: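 CHRM1-CHO calcium-flux assay, antagonist mode. Cells were seeded 18 h, dye-loaded 1 h at 37 C and given compound for 5 min at RT, then acetylcholine was added at 50nM. FDSS fluorescence was read 3 min; 15 concentrations, three runs.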

[12] = molecular target: Muscarinic acetylcholine receptor M1 (Homo sapiens) (UniProt P11229); test: Cholinergic receptor muscarinic 1 (CHRM1) small molecule agonists, cell-based qHTS assay (AID 1963589); further: nearly all actives have a fitted effect of over 35% in size
Outline: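 CHO cells stably expressing human CHRM1 were loaded with calcium dye for 1 h at 37 C, then compound was added in agonist mode. Intracellular calcium fluorescence was followed kinetically at 1 s intervals. Fifteen concentrations were tested in three independent runs.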

[13] = cAMP Responsive Elements (CRE) small molecule agonists, cell-based qHTS assay (AID 1963590)
Outline: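 CRE-bla HEK 293T cells, 2,000/well in DMEM with 10% dialyzed FBS and 25 mM HEPES, pre-incubated 18 h at 37 C, then exposed to compound 3 h at 37 C. Beta-lactamase reporter read with LiveBLAzer B/G FRET substrate after 2 h at room temperature.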

[14] = cAMP Responsive Elements (CRE) small molecule antagonists, cell-based qHTS assay (AID 1963591; active means well fitted inhibition curve with a large enough effect in the signal ratio in the repeat runs, not every such curve was filed as active; the % refers to the signal ratio)
Outline: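 CRE-bla HEK293T cells plated 18 h, then given compound plus NKH477 at 0.25 uM final for 3 h at 37C. Beta-lactamase reporter read with LiveBLAzer B/G FRET substrate after 2 h at room temperature.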

[15] = molecular target: D(2) dopamine receptor (Homo sapiens) (UniProt P14416); test: Dopamine D2 receptor (DRD2) small molecule agonists, cell-based qHTS assay (AID 1963594); further: nearly all actives have a fitted effect of over 35% in size
Outline: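 HEK293 cells stably expressing DRD2 were cultured 24 h at 37 C, then given Ro20-1724 (0.1 mM final) and compounds for 10 min at room temperature. NKH477 (200nM) was then added for 30 min. cAMP was read by HTRF.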

[16] = molecular target: D(2) dopamine receptor (Homo sapiens) (UniProt P14416); test: Dopamine D2 receptor (DRD2) small molecule antagonists, cell-based qHTS assay (AID 1963595; active means well fitted inhibition curve with a large enough effect in the signal ratio in the repeat runs, with a control signal flat; the % refers to the signal ratio)
Outline: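 HEK293 cells stably expressing DRD2, preincubated with 0.1 mM Ro20-1724 and compounds 10 min, were stimulated with 200 nM NKH477 plus 12 nM quinpirole for 30 min at room temperature; cAMP measured by HTRF (665/620 nm).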

[17] = molecular target: 5-hydroxytryptamine receptor 2A (Homo sapiens) (UniProt P28223); test: 5-hydroxytryptamine receptor 2A (HTR2A) small molecule antagonists, cell-based qHTS assay (AID 1963586); further: nearly all actives have a fitted effect of over 45% in size
Outline: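 Antagonist-mode intracellular calcium assay: DOI (4 nM) added after 5 min compound pre-incubation at room temperature to dye-loaded HTR2A-CHO cells. Fluorescence followed for 3 min, sampled every second.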

[18] = molecular target: Beta-2 adrenergic receptor (Homo sapiens) (UniProt P07550); test: Adrenergic beta2 receptor (ADRB2) small molecule antagonists, cell-based qHTS assay (AID 1963592); further: series mostly up to about 92 µM; nearly all actives have a fitted effect of over 50% in size
Outline: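 Cells (CHO, stable ADRB2 overexpression) incubated 18-20hr at 37C; compounds added from DMSO; agonist mix (1nM isoproterenol, 100uM IBMX, 25uM Ro-20-1724) added; 0.5hr RT; d2-cAMP and anti-cAMP-cryptate added; 1hr RT; 665/615 nm read.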

[19] = molecular target: Beta-2 adrenergic receptor (Homo sapiens) (UniProt P07550); test: Adrenergic beta2 receptor (ADRB2) small molecule agonists, cell-based qHTS assay (AID 1963593);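 further: CHO cells stably overexpressing human ADRB2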
Outline: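 CHO cells stably over-expressing ADRB2 were plated overnight at 37C, then dosed with compounds plus a stimulation mix containing 100uM IBMX and 25uM Ro-20-1724 for 0.5hr at room temperature. cAMP was measured by HTRF competition, 1hr.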

[20] = p53 small molecule agonists, cell-based qHTS assay with human liver microsomes (AID 1963577);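 further: p53 response element beta-lactamase reporter cells with liver microsomes plus NADPH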
Outline: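 Steps: plate p53RE-bla cells, incubate 5 h at 37 C; add compound in DMSO; add microsomes (0.5 mg/mL final) and NADPH (0.5 mg/mL final); incubate 16 h at 37 C; add LiveBLAzer, 2 h RT; read fluorescence.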
On the % scale 0 is the no-effect control and ±100 the full control effect.

D(2) dopamine receptor (Homo sapiens), sequence (P14416 whole entry, looked up): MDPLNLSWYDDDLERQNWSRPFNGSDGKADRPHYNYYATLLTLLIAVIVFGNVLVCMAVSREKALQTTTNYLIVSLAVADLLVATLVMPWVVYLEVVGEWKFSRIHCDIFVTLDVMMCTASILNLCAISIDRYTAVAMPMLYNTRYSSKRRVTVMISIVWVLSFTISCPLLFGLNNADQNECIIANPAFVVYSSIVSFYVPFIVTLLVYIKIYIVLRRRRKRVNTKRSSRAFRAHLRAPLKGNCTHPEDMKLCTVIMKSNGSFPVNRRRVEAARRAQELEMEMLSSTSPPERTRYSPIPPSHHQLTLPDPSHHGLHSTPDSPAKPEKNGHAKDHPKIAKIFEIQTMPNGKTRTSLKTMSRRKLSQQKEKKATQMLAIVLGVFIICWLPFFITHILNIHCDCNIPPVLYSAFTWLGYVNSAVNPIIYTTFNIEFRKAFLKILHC
Muscarinic acetylcholine receptor M1 (Homo sapiens), sequence (P11229 whole entry, looked up): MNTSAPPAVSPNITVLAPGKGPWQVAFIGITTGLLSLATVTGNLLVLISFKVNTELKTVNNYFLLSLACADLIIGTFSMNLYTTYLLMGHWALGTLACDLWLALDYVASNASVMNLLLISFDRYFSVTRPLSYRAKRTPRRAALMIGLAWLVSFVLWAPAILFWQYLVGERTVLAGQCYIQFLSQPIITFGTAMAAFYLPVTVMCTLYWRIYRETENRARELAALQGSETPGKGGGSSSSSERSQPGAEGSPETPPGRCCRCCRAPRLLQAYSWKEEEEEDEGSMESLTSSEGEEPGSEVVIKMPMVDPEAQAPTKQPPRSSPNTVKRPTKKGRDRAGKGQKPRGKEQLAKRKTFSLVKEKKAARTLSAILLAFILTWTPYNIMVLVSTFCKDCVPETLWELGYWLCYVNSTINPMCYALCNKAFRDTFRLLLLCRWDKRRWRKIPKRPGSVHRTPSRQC
Beta-2 adrenergic receptor (Homo sapiens), sequence (P07550 whole entry, looked up): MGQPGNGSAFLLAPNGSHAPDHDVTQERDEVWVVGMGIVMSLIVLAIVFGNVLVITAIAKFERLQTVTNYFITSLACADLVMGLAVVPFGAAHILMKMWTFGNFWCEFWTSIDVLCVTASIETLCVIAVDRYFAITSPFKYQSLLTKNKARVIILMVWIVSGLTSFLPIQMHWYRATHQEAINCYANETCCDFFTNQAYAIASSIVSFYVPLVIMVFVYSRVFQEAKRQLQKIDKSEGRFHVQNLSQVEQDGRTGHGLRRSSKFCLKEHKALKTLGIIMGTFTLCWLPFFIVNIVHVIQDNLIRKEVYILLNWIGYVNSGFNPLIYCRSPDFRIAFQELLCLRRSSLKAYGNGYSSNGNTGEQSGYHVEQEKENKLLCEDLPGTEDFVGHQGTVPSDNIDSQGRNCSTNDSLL
Gonadotropin-releasing hormone receptor (Homo sapiens), sequence (P30968 whole entry, looked up): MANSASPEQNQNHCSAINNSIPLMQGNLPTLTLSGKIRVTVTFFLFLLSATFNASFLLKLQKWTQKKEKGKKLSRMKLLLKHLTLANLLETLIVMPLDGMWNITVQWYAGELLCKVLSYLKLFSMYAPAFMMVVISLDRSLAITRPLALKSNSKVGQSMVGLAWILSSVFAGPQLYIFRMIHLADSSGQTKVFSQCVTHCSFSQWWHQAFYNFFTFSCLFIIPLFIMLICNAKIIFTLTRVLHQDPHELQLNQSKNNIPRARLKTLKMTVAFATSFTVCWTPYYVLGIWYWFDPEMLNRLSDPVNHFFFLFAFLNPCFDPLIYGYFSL
KiSS-1 receptor (Homo sapiens), sequence (Q969F8 whole entry, looked up): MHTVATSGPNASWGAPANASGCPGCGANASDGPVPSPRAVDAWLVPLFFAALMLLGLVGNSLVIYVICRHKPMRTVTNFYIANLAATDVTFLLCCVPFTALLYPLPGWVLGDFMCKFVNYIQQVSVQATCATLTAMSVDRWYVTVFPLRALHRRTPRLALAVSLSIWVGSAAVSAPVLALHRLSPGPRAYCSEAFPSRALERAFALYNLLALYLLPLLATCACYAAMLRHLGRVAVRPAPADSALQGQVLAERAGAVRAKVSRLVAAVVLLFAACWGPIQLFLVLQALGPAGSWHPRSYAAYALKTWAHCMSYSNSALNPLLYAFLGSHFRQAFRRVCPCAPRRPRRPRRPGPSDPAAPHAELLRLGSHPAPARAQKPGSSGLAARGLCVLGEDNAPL
5-hydroxytryptamine receptor 2A (Homo sapiens), sequence (P28223 whole entry, looked up): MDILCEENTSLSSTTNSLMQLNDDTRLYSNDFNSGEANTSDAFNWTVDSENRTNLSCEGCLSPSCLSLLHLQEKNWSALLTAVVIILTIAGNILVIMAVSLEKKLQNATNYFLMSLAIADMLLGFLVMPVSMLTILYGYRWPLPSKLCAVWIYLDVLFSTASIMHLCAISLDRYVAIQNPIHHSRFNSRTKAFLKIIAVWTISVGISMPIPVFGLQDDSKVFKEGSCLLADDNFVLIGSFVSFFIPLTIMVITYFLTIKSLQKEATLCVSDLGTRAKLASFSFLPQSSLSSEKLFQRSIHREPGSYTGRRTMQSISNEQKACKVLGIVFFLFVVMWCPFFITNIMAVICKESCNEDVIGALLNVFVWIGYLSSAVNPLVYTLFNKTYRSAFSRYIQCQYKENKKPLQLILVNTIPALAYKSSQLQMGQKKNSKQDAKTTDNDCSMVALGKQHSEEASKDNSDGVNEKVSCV

OCC(Br)CBr (stereo not given)
inactive: Potency [1] | Potency [2] | Potency [3] | Potency [4] | Potency [5] | Potency [6] | Potency [7] | Potency [8] | Potency [9] | Potency [10] | Potency [11] | Potency [12] | Potency [13] | Potency [14] | Potency [15] | Potency [16]

O=[N+]([O-])c1ccccc1-c1ccccc1
inactive: Potency [1] | Potency [2] | Potency [3] | Potency [4] | Potency [5] | Potency [6] | Potency [7] | Potency [8] | Potency [9] | Potency [17] | Potency [10] | Potency [11] | Potency [12] | Potency [13] | Potency [14] | Potency [18] | Potency [15] | Potency [16]

CCOP(=S)(OCC)SCSC(C)(C)C
inactive: Potency [1] | Potency [2] | Potency [3] | Potency [4] | Potency [5] | Potency [6] | Potency [7] | Potency [8] | Potency [9] | Potency [17] | Potency [10] | Potency [11] | Potency [12] | Potency [13] | Potency [14] | Potency [18] | Potency [15] | Potency [16]

CCOP(=S)(OCC)SCn1c(=O)oc2cc(Cl)ccc21
inactive: Potency [1] | Potency [3] | Potency [4] | Potency [5] | Potency [6] | Potency [7] | Potency [8] | Potency [9] | Potency [17] | Potency [10] | Potency [11] | Potency [12] | Potency [18] | Potency [16]
active: Potency [2] 32.9 µM and 61.1 µM

O=P(OCC(Br)CBr)(OCC(Br)CBr)OCC(Br)CBr (stereo not given)
inactive: Potency [1] | Potency [2] | Potency [3] | Potency [4] | Potency [5] | Potency [6] | Potency [7] | Potency [8] | Potency [9] | Potency [17] | Potency [10] | Potency [11] | Potency [12] | Potency [14] | Potency [18] | Potency [15] | Potency [16]

CCOP(=S)(OCC)Oc1cnc2ccccc2n1
inactive: Potency [1] | Potency [2] | Potency [3] | Potency [4] | Potency [5] | Potency [6] | Potency [7] | Potency [8] | Potency [10] | Potency [11] | Potency [12] | Potency [13] | Potency [14] | Potency [18] | Potency [19] | Potency [15] | Potency [16]

CCOP(=S)(OCC)Oc1ccc2c(C)c(Cl)c(=O)oc2c1
inactive: Potency [1] | Potency [3] | Potency [4] | Potency [5] | Potency [6] | Potency [7] | Potency [8] | Potency [9] | Potency [17] | Potency [10] | Potency [11] | Potency [12] | Potency [18] | Potency [15] | Potency [16]
inactive and 10.6 µM (active): Potency [2]

c1ccc(Nc2ccc3ccccc3c2)cc1
active: Potency [1] 68.2 µM | Potency [2] 12.1 µM and 21.7 µM
inactive: Potency [3] | Potency [4] | Potency [5] | Potency [20] | Potency [7] | Potency [8] | Potency [9] | Potency [17] | Potency [10] | Potency [11] | Potency [12] | Potency [14] | Potency [18] | Potency [19] | Potency [15] | Potency [16]

CC(C)CON=O
inactive: Potency [1] | Potency [2] | Potency [3] | Potency [4] | Potency [5] | activity change, negative = cytotoxicity [6] -1.64% [at 13.5 µM] | Potency [7] | Potency [8] | Potency [9] | Potency [17] | Potency [10] | Potency [11] | Potency [12] | Potency [13] | Potency [14] | Potency [18] | Potency [19] | Potency [15] | Potency [16]

O=P(O)(O)CCCl
inactive: Potency [1] | Potency [2] | Potency [3] | Potency [4] | Potency [5] | Potency [6] | Potency [7] | Potency [8] | Potency [17] | Potency [10] | Potency [11] | Potency [12] | Potency [13] | Potency [14] | Potency [18] | Potency [19] | Potency [15] | Potency [16]

Cc1ccc2c(C)cccc2c1
inactive: Potency [1] | Potency [2] | Potency [3] | Potency [4] | Potency [5] | Potency [6] | Potency [7] | Potency [8] | Potency [9] | Potency [17] | Potency [10] | Potency [11] | Potency [12] | Potency [13] | Potency [18] | Potency [15] | Potency [16]

CNC(=O)Oc1cccc2c1OC(C)(C)C2
inactive: Potency [1] | Potency [2] | Potency [3] | Potency [4] | Potency [5] | Potency [6] | Potency [7] | Potency [8] | Potency [9] | Potency [17] | Potency [10] | Potency [11] | Potency [12] | Potency [14] | Potency [18] | Potency [15] | Potency [16]

[O-][Cl+2]([O-])O
inactive: Potency [1] | Potency [2] | Potency [3] | Potency [4] | Potency [5] | Potency [6] | Potency [8] | Potency [9] | Potency [17] | Potency [10] | Potency [11] | Potency [12] | Potency [13] | Potency [14] | Potency [18] | Potency [19] | Potency [15] | Potency [16]

ClC1=C(Cl)[C@]2(Cl)[C@@H]3[C@@H](Cl)[C@@H](Cl)C[C@@H]3[C@@]1(Cl)C2(Cl)Cl
inactive: Potency [1] | Potency [2] | Potency [3] | Potency [4] | Potency [5] | Potency [6] | Potency [7] | Potency [8] | Potency [9] | Potency [17] | Potency [11] | Potency [13] | Potency [14] | Potency [18]

Cc1ccc2ccccc2c1
inactive: Potency [1] | Potency [2] | Potency [3] | Potency [4] | Potency [5] | Potency [6] | Potency [7] | Potency [8] | Potency [9] | Potency [17] | Potency [10] | Potency [11] | Potency [12] | Potency [14] | Potency [18] | Potency [19] | Potency [16]
